# In PubChem BioAssay (NCATS):
# Records with an inconclusive call do not appear. The source made the active and inactive calls. Calls come from the whole dose curve; as a rule, active = well fitted cell-killing curve with a large enough effect; inconclusive = small, poorly fitted or top-dose-only effect, or effect the other way; inactive = flat fitted curve, though single readings scatter.
# Assay: Cell Viability - LYMP2-003 (AID 965);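 note: cells exposed to compounds for 24 h before reading; 0% = DMSO only and full effect = 92 µM tetraoctylammonium bromide; nearly all actives have a fitted effect of over 50% in size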
# Conditions: LYMP2-003 lymphoblastoid cell viability; series mostly up to 92.2 µM; activity change, negative = cytotoxicity: at the top concentration
# Description: NIH Chemical Genomics Center [NCGC]
# NIH Molecular Libraries Screening Centers Network [MLSCN]
# National Institutes of Environmental Health Sciences [NIEHS]
# National Toxicology Program [NTP]
# We have developed a 1536-well cell-based assay for quantitative high throughput screening (qHTS) against a number of cell lines to determine in vitro cytotoxicity of small molecules. This particular assay uses a human lymphoblastoid cell line (LYMP2-003) purchased from Coriell Institute for Medical Research.
# NCGC Assay Protocol Summary:
# The CellTiter-Glo luminescent cell viability assay (Promega) is a homogeneous method to measure the number of viable cells in culture. The end point readout of this assay is based on quantitation of intracellular ATP, an indicator of metabolic activity, using the luciferase reaction. Luciferase catalyzes the oxidation of beetle Luciferin to oxyluciferin and light in the presence of ATP. The luminescent signal is proportional to amount of ATP present.
# Using the CellTiter-Glo luminescent cell viability assay, the amount of cellular ATP was measured in the lymphoblastoid cell line with complete culture medium following compound treatment for 24 hours. The assay was performed in opaque white Kalypsys 1536-well plates. In the screen, tetraoctylammonium bromide was used as positive control. Library compounds were measured for their ability to cause acute toxicity in the cell line, as reflected by a decrease in intracellular ATP levels, in a concentration-dependent manner. […] AC50 values were determined from concentration-response data modeled with the standard Hill equation.
# qHTS protocol for CellTiter Glo lymphoblastoid cellular assay
# [Step] [Parameter] [Value] [Description]
# 1. Reagent; 5 uL; 2500 lymphoblastoid cells/well
# 2. Time; 5 hr; 37 C incubation
# 4. Controls; 23 nL; Tetraoctylammonium bromide 6.4pM to 92 uM
# 5. Time; 24 hr; 37 C incubation
# 6. Reagent; 5 uL; CellTiter Glo reagent
# 7. Time; 30 min; Room Temperature
# 8. Detection; Luminescence; Viewlux plate reader
# Keywords: cell viability, cytotoxicity, lymphoblastoid cell line, luminescence, NTPHTS, NTPHTS_NCGC, NIEHS, DSSTox, MLSMR, MLSCN, NIH Roadmap, qHTS, NCGC
Structure (SMILES),"activity change, negative = cytotoxicity",Potency
C1OCOCO1,14.1% (inactive),
CC1=CC(C)(C)Nc2ccccc21,,inactive
CN(C)C=O,,inactive
O=C(O)c1ccccc1C(c1ccc(O)cc1)c1ccc(O)cc1,14.9% (inactive),
COc1c2ccoc2cc2oc(=O)ccc12,2% (inactive),
Cc1c(N=C=O)cccc1N=C=O,14.9% (inactive),
O=NO,,inactive
C=CC(=C)CCC=C(C)C,18.2% (inactive),
C=CCc1ccc(OC)c(OC)c1,0.415% (inactive),
CC(C)=CCCC(C)CCO (stereo not given),0.506% (inactive),
CCCN(CCC)C(=O)SCC,16.6% (inactive),
C=C(C)C1CC=C(C)C(O)C1 (stereo not given),27.3% (inactive),
ClCCCl,12.7% (inactive),
COC(=O)c1ccc(C=O)cc1,8.85% (inactive),
c1ccccc1,,inactive
O=C(O)c1ccc(O)cc1O,,inactive
COc1cc(/C=C/c2ccccc2)oc(=O)c1,-2.41% (inactive),
O=C1CCc2ccccc2O1,20.3% (inactive),
Nc1ccc(Cl)cc1Cl,18.4% (inactive),
C/C=C\c1ccc(OC)cc1,12% (inactive),

Structure (SMILES),"activity change, negative = cytotoxicity",Potency
CCCCCCCCCCCCCC(=O)O,13.7% (inactive),
Cc1cccc([N+](=O)[O-])c1C,10.5% (inactive),
CCC(C)c1ccccc1O (stereo not given),,inactive
O=C1c2ccccc2C(=O)C1c1ccc2ccccc2n1,1.9% (inactive),
O[C@@H]([C@H](O)[C@@H](O)CBr)[C@@H](O)CBr,17.9% (inactive),
O=[N+]([O-])c1cccc(Cl)c1Cl,6.46% (inactive),
CCCCCCCCCCCCCCC1CO1 (stereo not given),25.4% (inactive),
Nc1ccc(S(=O)(=O)O)cc1,16.4% (inactive),
COc1ccc(/C=C/c2cc(OC)cc(=O)o2)cc1,13.6% (inactive),
CCCCCCCCCCCC(=O)O,,inactive
O=C(O)c1ccccc1,9.33% (inactive),
Clc1cc(Cl)c(Cl)cc1Cl,18.8% (inactive),
O=C(O)CC(C(=O)O)C(CC(=O)O)C(=O)O (stereo not given),4.47% (inactive),
Cc1ccccc1C,,inactive
COCC(=O)O,22.5% (inactive),
Cc1ccc([N+](=O)[O-])c(C)c1,3.83% (inactive),
C=CCOC(=O)c1ccccc1C(=O)OCC=C,12.2% (inactive),
c1ccc2c(c1)[nH]c1ccccc12,9.54% (inactive),
Clc1cc(Cl)c(Cl)c(Cl)c1Cl,6.17% (inactive),
COc1ccc2nc(N)sc2c1,23% (inactive),
